Data on seven molecules can be found in PubChem BioAssay (NCI).

The panel holds about 83,000 compounds, 20% with a hit somewhere; the sample as a whole holds those more often.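 Percent growth is the endpoint: 0 to 100 indicates growth inhibition (40 means 60% inhibition), 0 means no net growth, and negative values indicate cell death.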 A number with no mark means an inactive call. Activity calls are given as the source filed them. The calls were made as follows: active = growth percent below 10; inactive = the rest.

Some test systems named below: NCI-H23 lung; NCI-H226 lung; NCI-H322M lung; HOP-62 NSCLC; NCI-H460 lung; HOP-92 NSCLC; NCI-H522 lung; A549/ATCC NSCLC; 786-0 renal; COLO 205 colon; DU-145 prostate; K-562 leukemia; MALME-3M melanoma; MDA-MB-231 breast; RXF 393 renal; SF-268 CNS; SF-295 CNS; SF-539 CNS; UACC-257 melanoma; M14 melanoma.
What all share (test): NCI-60 one-dose screen, 48 h (100 = growth as untreated, 0 = no growth, -100 = all killed)
What all share (conditions): 10 µM unless noted

As for `Brc1ccc2c(c1)c(-c1nc(-c3c[nH]c4ncccc34)cs1)cn2CCN1CCOCC1`, the growth is 71.8% in the assay with NCI-H23 lung; 60.2% in the assay with NCI-H226 lung; 72.1% in the assay on NCI-H322M lung; 60.4% in the assay on HOP-62 NSCLC; 63.2% in the assay with NCI-H460 lung; 52.2% in the assay with HOP-92 NSCLC. In addition, the growth with NCI-H522 lung was 76.1%; in the assay with A549/ATCC NSCLC it was 61.7%; with 786-0 renal, 67.5%; in the assay on COLO 205 colon it was 64.3%; in the assay on DU-145 prostate, 86.5%; in the assay with K-562 leukemia, 24.3%. Further, the growth with MALME-3M melanoma was 88.5%; with MDA-MB-231 breast, 53.3%; in the assay with RXF 393 renal, 74.6%; in the assay with SF-268 CNS it was 65.4%; in the assay with SF-295 CNS, 74.4%; in the assay with SF-539 CNS it was 61%. Further, the growth with UACC-257 melanoma was 99.7%; with M14 melanoma, 63.8%.
As for `COc1cc(/C=C/[N+](=O)[O-])c([N+](=O)[O-])cc1OC`, the growth is 79.6% in the assay with NCI-H23 lung; 16.1% in the assay with NCI-H226 lung; 110% with NCI-H322M lung; 81.1% in the assay with HOP-62 NSCLC; 76.1% in the assay with NCI-H460 lung; 94.2% in the assay with HOP-92 NSCLC. The growth in the assay with NCI-H522 lung is -89.9% (active); with A549/ATCC NSCLC, 78%; in the assay with 786-0 renal, -30.7% (active); in the assay with COLO 205 colon, -52.7% (active); in the assay with DU-145 prostate, 38.6%; in the assay with K-562 leukemia, 10.9%. Moreover, the growth in the assay on MALME-3M melanoma is 11.7%; in the assay with MDA-MB-231 breast, -12.1% (active); in the assay on RXF 393 renal it was -92.9% (active); with SF-268 CNS, 48.3%; in the assay with SF-295 CNS, 107%; with SF-539 CNS, -32.4% (active). Moreover, the growth is 65.7% in the assay with UACC-257 melanoma and 7.35% (active) in the assay on M14 melanoma.
`COC(=O)[C@@H](C)C[C@H](Cc1ccccc1)NC(=O)c1csc([C@@H](C[C@H](C(C)C)N(C)C(=O)[C@@H](NC(=O)CN(C)C)C2CC2)OC(C)=O)n1`: the growth in the assay on NCI-H23 lung was 25%; in the assay with NCI-H226 lung it was 19.1%; in the assay with NCI-H322M lung, 47.7%; in the assay with HOP-62 NSCLC, 19.1%; with NCI-H460 lung, 10.3%; in the assay with HOP-92 NSCLC, 26.4%. For the same molecule, the growth in the assay on NCI-H522 lung was -44.7% (active); in the assay with A549/ATCC NSCLC it was 13.5%; with 786-0 renal, 21%; in the assay with COLO 205 colon it was -72.8% (active); in the assay on DU-145 prostate it was 3.44% (active); in the assay on K-562 leukemia it was 9.12% (active). For the same molecule, the growth with MALME-3M melanoma is 69.8%; in the assay with MDA-MB-231 breast it was 24.2%; with RXF 393 renal it was 37.6%; with SF-268 CNS it was 33.3%; with SF-295 CNS, 13.5%; with SF-539 CNS, 0.502% (active). Besides, the results for the growth in the assay on UACC-257 melanoma and in the assay with M14 melanoma were 60.3% and 13%, respectively.
Regarding `O=[N+]([O-])CC(c1ccccc1Cl)c1c(-c2ccccc2)[nH]c2ccccc12` (stereo not given), the growth was 53.8% in the assay with NCI-H23 lung; 30.9% with NCI-H226 lung; 42.7% with NCI-H322M lung; 30.3% in the assay with HOP-62 NSCLC; 22.9% in the assay on NCI-H460 lung; 36.1% with HOP-92 NSCLC. Further, the growth in the assay with NCI-H522 lung is -10.9% (active); with A549/ATCC NSCLC, 31.5%; with 786-0 renal, 25.2%; in the assay with COLO 205 colon it was 15%; in the assay on DU-145 prostate it was 43.7%; with K-562 leukemia it was 12.4%. In addition, the growth in the assay with MALME-3M melanoma was 42.1%; with MDA-MB-231 breast, 46.2%; in the assay with RXF 393 renal, 27.8%; with SF-268 CNS, 50.1%; in the assay on SF-295 CNS it was 24.3%; in the assay with SF-539 CNS, 27.2%. Also, the growth was 48.9% in the assay with UACC-257 melanoma and 21.3% in the assay with M14 melanoma.
For `CCCOC(=O)N[C@H]1CCc2c(Br)c(OC)c(OC)c(OC)c2-c2ccc(SC)c(=O)cc21`, the growth in the assay on NCI-H23 lung is 26.9%; with NCI-H226 lung, 15.4%; with NCI-H322M lung it was 34.6%; in the assay with HOP-62 NSCLC it was 41.1%; in the assay on NCI-H460 lung it was -18.1% (active); in the assay with HOP-92 NSCLC it was -3.98% (active). Further, the growth is 8.5% (active) in the assay with NCI-H522 lung; 18.2% with A549/ATCC NSCLC; 1.42% (active) in the assay with 786-0 renal; -31.9% (active) in the assay with COLO 205 colon; -15.7% (active) in the assay with DU-145 prostate; 10.1% in the assay on K-562 leukemia. The growth is 38.4% in the assay with MALME-3M melanoma; -13.4% (active) with MDA-MB-231 breast; 13.8% with RXF 393 renal; 17.8% in the assay on SF-268 CNS; 5.54% (active) with SF-295 CNS; 0.697% (active) in the assay with SF-539 CNS. In addition, the figures for the growth with UACC-257 melanoma and with M14 melanoma were 64.5% and -26.3% (active), respectively.
In the case of `C[C@]12CC[C@H]3[C@@H](CC4SC(N)=NC45C/C(=N/NC(N)=O)CC[C@]35C)[C@@H]1CCC2=O` (stereo not given in full), the growth in the assay with NCI-H23 lung is -44.3% (active); in the assay with NCI-H226 lung, 108%; in the assay with NCI-H322M lung, 52.4%; in the assay with HOP-62 NSCLC it was 75.5%; in the assay on NCI-H460 lung, -38.7% (active); in the assay on HOP-92 NSCLC, 46.6%. Besides, the growth was -18.6% (active) with NCI-H522 lung; 0.923% (active) in the assay on A549/ATCC NSCLC; -9.65% (active) in the assay with 786-0 renal; 35% in the assay on COLO 205 colon; 31.1% with DU-145 prostate; -38.5% (active) in the assay on K-562 leukemia. Further, the growth with MALME-3M melanoma is 3.07% (active); in the assay with MDA-MB-231 breast it was 35.2%; with RXF 393 renal, 7.08% (active); in the assay with SF-268 CNS, -6.41% (active); in the assay with SF-295 CNS, 45.7%; with SF-539 CNS it was 87.2%. In addition, the growth was 105% in the assay with UACC-257 melanoma and -51.1% (active) in the assay on M14 melanoma.
With `COC(=O)[C@@]1(C)CC[C@]2(C)CC[C@]3(C)C4=CC=C5C(=CC(=O)C(O)=C5C)[C@]4(C)CC[C@@]3(C)[C@@H]2C1`, the growth is -72.6% (active) in the assay with NCI-H23 lung; -59.1% (active) with NCI-H226 lung; -95.3% (active) with NCI-H322M lung; -90.6% (active) in the assay with HOP-62 NSCLC; -83% (active) with NCI-H460 lung; -86.7% (active) in the assay on HOP-92 NSCLC. Besides, the growth with NCI-H522 lung is -78.3% (active); in the assay on A549/ATCC NSCLC, -92.9% (active); in the assay with 786-0 renal, -90% (active); with COLO 205 colon it was -77.2% (active); in the assay on DU-145 prostate it was -96.7% (active); in the assay with K-562 leukemia it was -54.4% (active). In addition, the growth in the assay with MALME-3M melanoma was -87.3% (active); in the assay with MDA-MB-231 breast it was -93.4% (active); in the assay with RXF 393 renal, -84% (active); in the assay with SF-268 CNS, -83.2% (active); in the assay on SF-295 CNS it was -91.8% (active); with SF-539 CNS, -99.6% (active). The growth in the assay with UACC-257 melanoma was -88.3% (active); in the assay on M14 melanoma, -94% (active).
